The list is not random: actives were taken first. Their share in the collection is about 4.2%.
tim23-1 inh = growth inhibitors of tim23-1 mutant yeast, primary screen, luminescence, uHTS; 1.3% of 330,000 active; AID 463212, 2010; inhibition, % at 20 µM; S. cerevisiae tim23-1 growth, BacTiter-Glo luminescence, 24 h;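 active means growth inhibition of the mutant yeast at or above 50%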;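 further: temperature-sensitive mutant grown at 25 °C; plate controls were DMSO-treated mutant yeast for no effect and medium wells lacking yeast for full effect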
NLRP3 yeast inh = NALP3 inflammasome inhibitors in reconstituted yeast, primary screen, luminescence, uHTS; 0.39% of 330,000 active; inhibition, % at 10 µM; AID 2825, 2010; Yeast reconstituted NLRP3/ASC/caspase-1, beta-gal luminescence, 24 h;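 active means inhibition of 50% or more; inactive means inhibition below 50%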;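 further: plate controls were induced DMSO wells for no effect and uninduced yeast grown without galactose for full effect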
TIM10 inh = growth inhibitors of isogenic TIM10 control yeast, primary screen, counter-screen for tim10-1 yeast inhibitor project, luminescence, uHTS. S. cerevisiae TIM10 strain growth, BacTiter-Glo luminescence, 24 h. inhibition, % at 10 µM. 1.4% of 330,000 active. AID 463195, 2010;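 active means inhibition of 40% or more at the single tested concentration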;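 further: wild-type TIM10 isogenic control strain grown at permissive 25 °C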
PfHsp90 set2 = growth inhibition of PfHsp90-expressing yeast, primary screen, antimalarial PfHsp90 inhibitor project, S. cerevisiae, BacTiter-Glo luminescence, single point, set 2 | BacTiter-Glo ATP, 48 h; yeast lacking PDR1 and PDR3 efflux regulators | inhibition, % at 9.4 µM | 0.32% of 310,000 active | AID 504621, 2011;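 active means every replicate shows inhibition above about 80%, whatever the replicate mean, limit read from the data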;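 further: 0% = DMSO neutral controls and 100% = 20 µM radicicol positive controls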
NALP1 yeast inh = NALP1 inflammasome inhibitors in reconstituted yeast, colorimetric, S. cerevisiae, triplicate retest; AID 2071, 2009; inhibition, % at 10 µM; S. cerevisiae NALP1/ASC/caspase-1 growth, X-gal OD620, 72 h; 0.61% of 280,000 active; in the data active means inhibition mostly above about 24%, no sharp cut-off; inactive means mostly below about 32%
tim10-1 inh = growth inhibitors of tim10-1 mutant yeast, primary screen, luminescence, uHTS | S. cerevisiae tim10-1 ts strain growth, BacTiter-Glo, 24 h | inhibition, % at 20 µM | 2.2% of 330,000 active;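 active means inhibition of at least 40%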;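 further: mutant grown at 25 °C; 0% = DMSO wells with yeast and 100% = wells holding no yeast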
An asterisk follows results filed as active; x = not tested or not shown.

SMILES	tim23-1 inh	NLRP3 yeast inh	TIM10 inh	PfHsp90 set2	NALP1 yeast inh	tim10-1 inh
CC(=O)N(C)c1ccc(NC(=S)Nc2cccc3ccccc23)cc1	29	23	12	-8	1	23
CC1(C)CC(=O)C2=C(C1)C(c1cn(-c3ccccc3)nc1-c1ccccc1)C(C#N)=C(N)O2 (stereo not given)	24	22	0	0	43*	34
COc1cc(CNCCCN2CCOCC2)cc(Br)c1OCC(=O)N1CCCCC1	-8	-8	-4	-12	30*	4
COc1cccc(-c2nc(-c3ccc4c(c3)NC(=O)CO4)cs2)c1	16	18	20	-19	-17	18
O=[N+]([O-])c1ccc(Nc2ccccn2)c([N+](=O)[O-])c1	2	30	6	12	26*	0
COCCNC(=O)C(c1ccc(F)cc1)N(C(=O)CCC(=O)Nc1ccccn1)c1ccc(C)cc1 (stereo not given)	-8	21	4	4	4	-15
O=C(CN1CCCC1)N1CCCc2c1c(=O)oc1ccc(OCc3ccccc3)cc21	20	7	7	x	29*	21
CC(C)N(C(=O)CSc1nnc(CSc2ncccn2)n1C)C(C)C	10	15	6	14	6	-4
O=C(CSc1nnc(NC(=O)c2ccco2)s1)Nc1ccc(F)cc1F	11	10	4	-18	7	2
Cc1cccc(-c2nnc(SCC(=O)NC3CC3)n2C)c1	1	11	-2	-2	28*	-8
COc1ccc(C2(CNC(=O)Cc3ccc(OC)c(OC)c3)CCOCC2)cc1	5	17	-10	7	25*	6
Cc1cccc(-n2c(-c3ccco3)n[nH]c2=S)c1	18	1	3	9	6	16
CCc1sc(C(=O)Nc2ccccc2N2CCOCC2)cc1C	44	34	14	-8	11	18
Cc1ccc(/C=C2/SC(=S)N(C3CCCCC3)C2=O)o1	36	-1	31	-53	-2	28
CCOC(=O)C1CCN(C(C(=O)NC2CCCC2)c2ccc(C)cc2)CC1 (stereo not given)	18	5	10	13	36*	8
CCc1cc2c(cc3c(=O)n(CC(=O)NCCCN4CCCCCC4)nc(CC)n32)s1	-3	2	0	-2	0	-1
CC(=O)OCn1ncc(N2CCOCC2)c(Br)c1=O	-1	11	4	-1	-5	1
O=C(NCc1ccc(Cl)s1)C1CCC(=O)N(CCc2ccccn2)C1 (stereo not given)	-1	11	2	10	16	-3
CN1CCN(c2nc(C#N)cc(-c3ccccc3)n2)CC1	13	4	-2	x	24*	5
COc1ccc(NC(=S)NCCc2c[nH]c3ccc(OC)cc23)c(OC)c1	-5	11	-18	14	29*	-2
COc1ccc(NC(=O)CN2C(=O)COc3ccc(S(=O)(=O)N4CCCCC4)cc32)c(OC)c1	-3	-3	-8	4	8	5
O=C(CC1NC(=O)NC1=O)Nc1ccc(Cl)cc1 (stereo not given)	3	16	-7	19	38*	-9
Cc1c(Cl)cccc1NC(=O)CNC(=O)C1CCN(C(=O)Nc2ccccc2)CC1	-3	19	7	19	x	3
COc1ccc(OC)c(-n2cnc3cc(C(=O)NCCCN4CCOCC4)ccc32)c1	14	5	-7	7	23*	1
CC(C)CNC(=O)C(=O)NCC1CCCN1S(=O)(=O)c1cccs1 (stereo not given)	11	18	-3	x	x	6
SMILES	tim23-1 inh	NLRP3 yeast inh	TIM10 inh	PfHsp90 set2	NALP1 yeast inh	tim10-1 inh
CCOc1ccc(S(=O)(=O)N2CCC(C(=O)NC3CCCCC3)CC2)cc1	0	26	1	25	7	-7
CN=C1N(C)C[C@@H]2[C@@H]3C(=O)N(C)C(=O)[C@@H]3[C@](Cc3ccccc3)(C(=O)OC)N12	31	x	5	-53	x	1
Oc1csc(Cc2nc(-c3ccc(-c4ccccc4)cc3)cs2)n1	7	12	12	-19	8	21
Cc1cc2cc(C(c3nnnn3C(C)(C)C)N(Cc3ccco3)CC3CCCO3)c(=O)[nH]c2cc1C (stereo not given)	30	-7	14	-17	5	33
COc1cccc(OC)c1C(=O)OCCCOC(=O)c1c(OC)cccc1OC	28	11	11	6	28*	26
Cc1ccc(NC(=O)C2CCN(c3ncnc4sc(C)c(C)c34)CC2)cc1S(=O)(=O)N(C)C	-7	-6	8	x	x	-11
Cc1cc(C)cc(NC(=O)Nc2ccc3c(c2)CCC3)c1	16	17	8	17	6	3
COc1ccc(Cn2c(=O)c3cccnc3n(Cc3ccc([N+](=O)[O-])cc3)c2=O)cc1	-16	-20	-17	-17	32*	5
CCNC(=S)N1CCN(CC)CC1	5	0	8	x	1	10
O=C(NCCCN1CCOCC1)C(C(=O)c1ccccc1)n1ccccc1=O (stereo not given)	10	-1	-4	x	40*	4
COc1ccc(OCC(=O)NCc2nc(-c3ccccc3)no2)cc1	x	x	x	19	x	x
CCN(CC)CCCNC(=O)c1ccc(N2CCCCC2)c(NS(=O)(=O)c2ccc(C)cc2)c1	8	15	0	8	24*	19
CC[C@H](C)/C=C/C1=CC2=C(Cl)C(=O)[C@@]3(C)OC(=O)C(C(=O)[C@H](C)[C@@H](C)O)=C3C2=CO1	23	-3	15	104*	x	21
COc1cc(-c2cc(=O)c3c(O)c(OC)c(OC)c(O)c3o2)ccc1O	22	14	4	3	2	18
CN(CC(=O)Nc1ccc(Cl)cc1)S(=O)(=O)c1cccc2cccnc12	42	16	21	7	37*	33
CCC/C=N/NC(=O)c1ccccc1O	0	16	14	0	27	4
Cc1nc2c(ccc3nc(NC(=O)c4ccc(S(=O)(=O)N(C)C)cc4)sc32)s1	5	7	6	21	4	8
CSc1ccc(/C=C/C(=O)c2ccc(O)cc2)cc1	13	41	19	-16	59*	-9
O=C(/C=C/c1cccc([N+](=O)[O-])c1)c1ccc([N+](=O)[O-])o1	x	x	x	125*	x	x
N#Cc1cn(Cc2ccccc2)c2ccccc12	8	35	-2	6	27*	14
O=C(COc1ncnc2sccc12)N1CCN(C(=O)c2ccco2)CC1	3	4	1	12	12	5
CCC(=O)OCOc1ccc(/C=C2/CCC(CN(C)C)C2=O)cc1 (stereo not given)	x	x	x	143*	x	x
CCc1ccc(NC(=O)C2CCC(CNC(=O)[C@@H]3Cc4ccccc4CN3)CC2)cc1 (stereo not given in full)	8	5	-8	14	34*	17

Screening results (PubChem)
